Results filed as inconclusive are left out. Entries that show only a call come without a potency. Active and inactive are the calls of the source. Unless noted, calls come from the whole dose curve; as a rule, active = well fitted curve in the direction sought with a large enough effect in the repeat runs; inconclusive = weak or mixed curves; inactive = no such curve, though single readings can be large; an effect the other way counts as inactive or inconclusive.
target: Progesterone receptor (Homo sapiens) (UniProt P06401); assay: qHTS assay to identify small molecule antagonists of the progesterone receptor (PR) signaling pathway (AID 1346795; active = well fitted inhibition curve with a large enough effect in the signal ratio in the repeat runs, not every such curve was filed as active; the % refers to the signal ratio; note: potency is the fitted concentration of half-maximal effect); details: PR-UAS-bla HEK293T, beta-lactamase FRET ratio, 16 h; series mostly up to 92.4 µM
Sequence (P06401 whole entry, looked up): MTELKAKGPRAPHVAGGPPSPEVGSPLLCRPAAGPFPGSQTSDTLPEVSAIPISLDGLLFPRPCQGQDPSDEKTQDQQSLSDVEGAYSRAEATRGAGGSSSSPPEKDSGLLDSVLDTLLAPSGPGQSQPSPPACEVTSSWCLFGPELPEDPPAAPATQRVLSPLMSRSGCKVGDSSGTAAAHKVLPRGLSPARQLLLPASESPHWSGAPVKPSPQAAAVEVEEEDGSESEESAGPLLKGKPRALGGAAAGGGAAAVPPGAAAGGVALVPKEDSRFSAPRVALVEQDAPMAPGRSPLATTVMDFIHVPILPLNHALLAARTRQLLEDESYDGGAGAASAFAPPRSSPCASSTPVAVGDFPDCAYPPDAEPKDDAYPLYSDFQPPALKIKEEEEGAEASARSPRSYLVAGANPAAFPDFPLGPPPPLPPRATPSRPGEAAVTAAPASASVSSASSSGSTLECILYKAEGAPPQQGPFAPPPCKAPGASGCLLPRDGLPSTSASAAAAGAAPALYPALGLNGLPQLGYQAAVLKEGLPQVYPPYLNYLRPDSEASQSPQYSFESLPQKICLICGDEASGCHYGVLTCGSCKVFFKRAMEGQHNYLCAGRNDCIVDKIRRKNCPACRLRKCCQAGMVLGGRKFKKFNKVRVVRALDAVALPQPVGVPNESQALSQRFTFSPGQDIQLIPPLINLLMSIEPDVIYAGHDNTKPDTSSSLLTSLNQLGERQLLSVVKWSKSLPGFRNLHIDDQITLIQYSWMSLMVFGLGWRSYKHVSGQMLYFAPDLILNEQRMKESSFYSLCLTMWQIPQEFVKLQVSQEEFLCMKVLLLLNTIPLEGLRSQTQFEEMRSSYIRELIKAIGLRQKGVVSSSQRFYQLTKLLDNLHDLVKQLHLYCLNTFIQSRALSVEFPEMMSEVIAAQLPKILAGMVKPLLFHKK
Method in brief: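 Screening used a GripTite HEK293T line with PR-responsive UAS-beta-lactamase. Cells were challenged with compound in the presence of 1 nM R5020 final for 16 hr at 37C; B/G FRET substrate, 2 hr room temperature, fluorescence.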

Compound | Potency
CN(c1nccc(=O)[nH]1)C1CCN(c2nc3ccccc3n2Cc2ccc(F)cc2)CC1 | inactive
CC1(C)CCC(C)(C)c2cc(NC(=O)c3ccc(C(=O)O)cc3)ccc21 | 16.8 µM (active)
O=C(c1ccccc1)c1ccc2n1CCC2C(=O)O (configuration not stated) | inactive
Cc1nc2ccccc2n1Cc1ccc(Cl)cc1 | 13.3 µM (active)
COCCCCCCCCOCCC[Si](C)(O[Si](C)(C)C)O[Si](C)(C)C | inactive
CCOc1ccc2[nH]cc(C(=O)NCc3ccccc3)c(=O)c2n1 | inactive
CN(C)CC/C=C1\c2ccccc2COc2ccccc21 | inactive
CC(=O)N(O)CCCCCNC(=O)CCC(=O)N(O)CCCCCNC(=O)CCC(=O)N(O)CCCCCN | inactive
O=S1(=O)c2cccc3cccc(c23)N1CCCN1CCN(c2ccc(F)cc2)CC1 | 18.8 µM (active)
O=C(c1ccc(O)cc1)c1ccc(O)cc1 | 48.6 µM (active)
O=C(O)C(c1ccc(Cl)cc1)c1ccc(Cl)cc1 | inactive
CC(=O)OC/C=C/c1ccccc1 | inactive
CN1CCC(OC(c2ccccc2)c2ccccc2)CC1 | inactive

system: not listed separately; assay: qHTS assay to identify small molecule antagonists of the progesterone receptor (PR) signaling pathway - cell viability counter screen (AID 1346798); details: PR-UAS-bla HEK293T viability, CellTiter-Glo luminescence, 16 h; series mostly up to 92.4 µM; note: nearly all actives have a fitted effect of over 50% in size; note: potency is the fitted concentration of half-maximal effect
Method in brief: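 Measures cytotoxicity in parallel with the PR antagonist reporter read: HEK293T PR-UAS-bla cells get compound and R5020 for 16 hr, and remaining viable cells are quantified by CellTiter-Glo luminescence.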

Compound | Potency
O=C(CC(=O)c1ccccc1)c1ccccc1 | inactive
CC(C)=CCCC(C)CC=O (configuration not stated) | inactive
CCCCOC(=O)c1ccccc1C(=O)OCC(CC)CCCC (configuration not stated) | inactive
O=C(c1ccccc1)c1ccc2n1CCC2C(=O)O (configuration not stated) | inactive
CCN(CC)C(C)CN1c2ccccc2Sc2ccccc21 (configuration not stated) | inactive
O=C(Nc1ccccc1)OCC(CN1CCCCC1)OC(=O)Nc1ccccc1 (configuration not stated) | inactive
CC(O)C1CCCCC1 (configuration not stated) | inactive
CCCCCCOC(=O)CCC | inactive
COCCO | inactive
C=C(C)C(=O)OCCN(C)C | inactive
CC(C)(C)c1ccc(S)cc1 | inactive
O=c1[nH]cnc2ccccc12 | inactive
CN1CCN(C2=Nc3ccccc3Sc3ccc(Cl)cc32)CC1 | inactive
CCC(C)N(C)C(=O)c1cc2ccccc2c(-c2ccccc2Cl)n1 (configuration not stated) | inactive
Cc1ccccn1 | inactive
N#Cc1c(F)cccc1F | inactive
S=C(S)NCCNC(=S)S | inactive
O=C(O)Cc1cc(I)c(Oc2ccc(O)c(I)c2)c(I)c1 | inactive
C=CCCCCCC | inactive
O=C1CCCCCO1 | inactive
CN(C)CC[C@@H](c1ccc(Br)cc1)c1ccccn1 | 2.66 µM (active)
FC(F)(F)C(F)(F)C(F)(F)C(F)(F)C(F)(F)C(F)(F)CCI | inactive
O=C(NS(=O)(=O)/C=C/c1cccs1)c1ccc(F)cc1Br | inactive
O=C(O)C1CCC(C(=O)O)CC1 (configuration not stated) | inactive
c1ccc(-c2nc[nH]c2-c2ccccc2)cc1 | inactive
CC(=O)OCCc1ccccc1 | inactive
Cc1ccc(C(C)c2ccc(C)c(C)c2)cc1C | inactive

system: not listed separately; assay: qHTS assay to identify small molecule agonists of the progesterone receptor (PR) signaling pathway - cell viability counter screen (AID 1346799; calls by dose curve; note: nearly all actives have a fitted effect of over 45% in size); details: PR-UAS-bla HEK293T viability, CellTiter-Glo luminescence, 16 h; series mostly up to 92.4 µM
Method in brief: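 Using the same plates as the PR reporter screen, HEK293T PR-UAS-bla cells received compounds for 16 hr at 37C and were then lysed with CellTiter-Glo; luminescence was read 30 min later at room temperature.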

Compound | Potency
O=C(CC(=O)c1ccccc1)c1ccccc1 | inactive
CC(C)=CCCC(C)CC=O (configuration not stated) | inactive
CN(c1nccc(=O)[nH]1)C1CCN(c2nc3ccccc3n2Cc2ccc(F)cc2)CC1 | inactive
CCCCOC(=O)c1ccccc1C(=O)OCC(CC)CCCC (configuration not stated) | inactive
CCN(CC)C(C)CN1c2ccccc2Sc2ccccc21 (configuration not stated) | inactive
O=C(Nc1ccccc1)OCC(CN1CCCCC1)OC(=O)Nc1ccccc1 (configuration not stated) | inactive
CC(O)C1CCCCC1 (configuration not stated) | inactive
CCCCCCOC(=O)CCC | inactive
COCCO | inactive
C=C(C)C(=O)OCCN(C)C | inactive
CC(C)(C)c1ccc(S)cc1 | inactive
O=c1[nH]cnc2ccccc12 | inactive
CN1CCN(C2=Nc3ccccc3Sc3ccc(Cl)cc32)CC1 | inactive
CCC(C)N(C)C(=O)c1cc2ccccc2c(-c2ccccc2Cl)n1 (configuration not stated) | inactive
Cc1ccccn1 | inactive
N#Cc1c(F)cccc1F | inactive
S=C(S)NCCNC(=S)S | inactive
O=C(O)Cc1cc(I)c(Oc2ccc(O)c(I)c2)c(I)c1 | inactive
CC(=O)N(O)CCCCCNC(=O)CCC(=O)N(O)CCCCCNC(=O)CCC(=O)N(O)CCCCCN | inactive
O=C1CCCCCO1 | inactive
CN(C)CC[C@@H](c1ccc(Br)cc1)c1ccccn1 | inactive
FC(F)(F)C(F)(F)C(F)(F)C(F)(F)C(F)(F)C(F)(F)CCI | inactive
O=C(NS(=O)(=O)/C=C/c1cccs1)c1ccc(F)cc1Br | inactive
O=C(O)C1CCC(C(=O)O)CC1 (configuration not stated) | inactive
CC(=O)OC/C=C/c1ccccc1 | inactive
c1ccc(-c2nc[nH]c2-c2ccccc2)cc1 | inactive
CC(=O)OCCc1ccccc1 | inactive
Cc1ccc(C(C)c2ccc(C)c(C)c2)cc1C | inactive

system: not listed separately; assay: qHTS assay to identify small molecule antagonists of the TGF-beta/Smad signaling pathway - cell viability counter screen (AID 1346824); details: SBE-bla HEK293T viability, CellTiter-Glo luminescence; series mostly up to 76.8 µM; note: nearly all actives have a fitted effect of over 50% in size
Method in brief: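 Cytotoxicity counter-screen run in the same wells as the beta-lactamase Smad reporter read: CellTiter-Glo luminescence after 30 min at room temperature. HEK 293T SBE-bla cells had 5 hr compound exposure at 37 C with TGF-beta1 (0.25 ng/mL stock).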

Compound | Potency
O=C(CC(=O)c1ccccc1)c1ccccc1 | inactive
CC(C)=CCCC(C)CC=O (configuration not stated) | inactive
CN(c1nccc(=O)[nH]1)C1CCN(c2nc3ccccc3n2Cc2ccc(F)cc2)CC1 | inactive
CC1(C)CCC(C)(C)c2cc(NC(=O)c3ccc(C(=O)O)cc3)ccc21 | inactive
CCCCOC(=O)c1ccccc1C(=O)OCC(CC)CCCC (configuration not stated) | inactive
O=C(c1ccccc1)c1ccc2n1CCC2C(=O)O (configuration not stated) | inactive
CCN(CC)C(C)CN1c2ccccc2Sc2ccccc21 (configuration not stated) | inactive
O=C(Nc1ccccc1)OCC(CN1CCCCC1)OC(=O)Nc1ccccc1 (configuration not stated) | inactive
CC(O)C1CCCCC1 (configuration not stated) | inactive
Cc1nc2ccccc2n1Cc1ccc(Cl)cc1 | inactive
COCCCCCCCCOCCC[Si](C)(O[Si](C)(C)C)O[Si](C)(C)C | inactive
CCCCCCOC(=O)CCC | inactive
COCCO | inactive
C=C(C)C(=O)OCCN(C)C | inactive
CC(C)(C)c1ccc(S)cc1 | inactive
CCOc1ccc2[nH]cc(C(=O)NCc3ccccc3)c(=O)c2n1 | inactive
O=c1[nH]cnc2ccccc12 | inactive
CN1CCN(C2=Nc3ccccc3Sc3ccc(Cl)cc32)CC1 | inactive
CCC(C)N(C)C(=O)c1cc2ccccc2c(-c2ccccc2Cl)n1 (configuration not stated) | inactive
Cc1ccccn1 | inactive

Compound | Potency
N#Cc1c(F)cccc1F | inactive
S=C(S)NCCNC(=S)S | inactive
CN(C)CC/C=C1\c2ccccc2COc2ccccc21 | inactive
O=C(O)Cc1cc(I)c(Oc2ccc(O)c(I)c2)c(I)c1 | inactive
CC(=O)N(O)CCCCCNC(=O)CCC(=O)N(O)CCCCCNC(=O)CCC(=O)N(O)CCCCCN | inactive
O=S1(=O)c2cccc3cccc(c23)N1CCCN1CCN(c2ccc(F)cc2)CC1 | inactive
C=CCCCCCC | inactive
O=C1CCCCCO1 | inactive
CN(C)CC[C@@H](c1ccc(Br)cc1)c1ccccn1 | inactive
FC(F)(F)C(F)(F)C(F)(F)C(F)(F)C(F)(F)C(F)(F)CCI | inactive
O=C(c1ccc(O)cc1)c1ccc(O)cc1 | inactive
O=C(O)C(c1ccc(Cl)cc1)c1ccc(Cl)cc1 | inactive
O=C(NS(=O)(=O)/C=C/c1cccs1)c1ccc(F)cc1Br | inactive
O=C(O)C1CCC(C(=O)O)CC1 (configuration not stated) | inactive
CC(=O)OC/C=C/c1ccccc1 | inactive
c1ccc(-c2nc[nH]c2-c2ccccc2)cc1 | inactive
CN1CCC(OC(c2ccccc2)c2ccccc2)CC1 | inactive
CC(=O)OCCc1ccccc1 | inactive
Cc1ccc(C(C)c2ccc(C)c(C)c2)cc1C | inactive

Source: PubChem BioAssay (Tox21)
